The subject of one test is RXRa DBDmut IVT, anti-RXR (DBD mutation: RXRa K156A/R161A, NR concentration 90 nM). As to the kind of experiment: PBM binding z-score (relative to random genomic background probes); higher = stronger binding; sequences stand for … in GC…GCGATTGACAGCGTAGAATGAAGG
The procedure, abridged:
(§1)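 Binding buffer was PBS pH 7.4 with 2% milk, 0.02% Triton X-100, 1 mM DTT, 0.2 mg/mL BSA and 0.4 mg/ml salmon testes DNA. In it, ligand-free nuclear receptor dimers were incubated 1 h on custom Agilent 4×180K protein-binding microarrays carrying double-stranded probes. Antibodies against each partner (one per run) detected binding, and z-scores were calculated against random background probes after regression normalization of scanned fluorescence.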
Take CCGACTGGGGAAAAGGTTACCATACTCAGTACGA: the PBM binding z-score stood at 0.237.
The sequence CAAACGAGGGCATGAGTTGATAGCAAATGCCGAT showed a PBM binding z-score of 2.13.
The same measure, in the same setting: as for TTACCAAAGTGAGCTGAGGTCGTTGATCCAACTC, the figure is -0.0811; as for TCGAGTAGGTTAGTGGCATTCAGAATGGCGTCGA, 0.0324; as for CCAGACAGGTGAGAAGGTAATTCAGCCTCGATTA, -0.0232.
Still for that read-out and setting: as for CGTCCAAGGTCAGCAGGTCAGTGTAAGCGACGTG, the figure is 2.55; as for GCAGACAGGTGAAACGAAGGTAACTCAGGGTGGC, -0.588.
With GCGATTGGGGCATCAGCAGGTTACCATAACTTAA, the PBM binding z-score was determined as 0.393.
The same measure, in the same setting: to CCTTACGGGTCACTCCGGGTTATAGCATCGGAGT belongs 1.3.
CCTAGCAGGCCTATCTGGGTCACTCAAGGCTTGA displayed a PBM binding z-score of -0.488.
The sequence ACTCGGAGCACAAAGGTCAGAGCTACGCCAGTGA came in with a PBM binding z-score of 0.345.
Sequence AGAGTGAGGTTAAGATCAGGGAAACAGAATACAT gave a PBM binding z-score of 0.869.
As for CAAACTAGGTCGCGAAAGGTCAAAGTCGAATGAC, the PBM binding z-score was determined as 1.98.
Sequence CAAACTAGGTCTAAGGTCAAAGTCGAGCCAACCA gave a PBM binding z-score of 2.51.
For the sequence GATACAGGGTCAAGGCCAGAGTTCGCGTATTGAT, the PBM binding z-score stood at 2.9.
On to CCTACTAGGCCACGAAAGGTCATTGATTCAGTGA, for which the PBM binding z-score was determined as 1.22.
As for AGAATGAGGTTAAGATCAGGGACACAGAATACAT, the PBM binding z-score was 1.14.
Sequence TCTTGTAGATCTAGCAGGTTAAGAAAGCCTGAGT returned a PBM binding z-score of 0.705.
CCGAGTAGGTTATAGGGCATTCAGGCAACGGTGA had a PBM binding z-score of 0.485.
On the same count and under the same terms, as for TAGCCTAGGTCTTTCAGGGGCCAGTATAGAAAGC, the figure is -0.58; as for CCTGGTAGGTCAATGGTCAGCTAAAGCAGCTCGC, 0.676; as for CCTACTGTGCCAAGGTCATTGATCAGTCAAAGCA, 2.18.
For TCTCGTTGGTCAAAGGTCACACACTCGAAATGCG, the PBM binding z-score was determined as 1.99.
Same read-out and setting: as for TAGCCTAGGTCATTGGGCCACTATAGTACGCATC, the figure is 1.92; as for TAGCCTAGGTCATTCAGTGGCCAGTATAGAAAGC, 1.92; as for TGAATGAGGTTATAAGATGAGGGAACGTTGCAAA, 0.817.
The sequence CAAACTAGGCCAAAGGTCAAAGTCGAGCCAACCA showed a PBM binding z-score of 1.38.
Consider GCAGGCAGGTGAAACGCAGGTAACTCAGGGTGGC, for which the PBM binding z-score is -0.721.
In turn, CTCGAAAGGTCGGTTGAGGTTAGTATACGGATAA came in with a PBM binding z-score of 1.15.
As to CCAACTAGGTCAAGGACAGTGAATCTCCGCACGC, the PBM binding z-score came out at 1.8.
Take CCGACTGGGGCATAAAGGTTACCATACCATCCGG: the PBM binding z-score was -0.788.
On the same count and under the same terms, as for ACTAGTTGGTCAGCTGAGGTCAGACACAATTCGG, the figure is 0.548; as for AGTCAAAGTTCATCTAGGTACCGTAAGATATGCT, 4.67; as for CCGACAGGGGCAAAGGTTACCATACTCAGTACGA, 1.26.
With CCTATTGGGCCATTCAGAGGTCATTGATCATATG, the PBM binding z-score is 1.48.
CCTATTAGTTGACCCTAAGGGCAACCGAAGCTCG displayed a PBM binding z-score of 0.762.
In turn, AGTCAAAGTTCCCTAGGTAACGTAAGATTCAGCT yielded a PBM binding z-score of 0.164.
TGTAGCAGGCCAGAGGGTCACTCAAGAGGTACGG: the PBM binding z-score was -1.32.
For TAGCCTTGGTCAGATCGGGCCAGTATACGCTATA, the PBM binding z-score was -1.12.
ATCCCTAGGTAAAGTTCAGTGAAAGATCGATAGA: the PBM binding z-score came to 1.28.

The subject of a further test is RXRa homodimer (NR concentration 180 nM). The test is described as above. The procedure, abridged:
as §1
As to CCGACTGGGGAAAAGGTTACCATACTCAGTACGA, the PBM binding z-score came to 1.86.
Same read-out and setting: to CAAACGAGGGCATGAGTTGATAGCAAATGCCGAT belongs 1.29; to TTACCAAAGTGAGCTGAGGTCGTTGATCCAACTC, 0.805.
Take TCGAGTAGGTTAGTGGCATTCAGAATGGCGTCGA: the PBM binding z-score was -0.235.
CCAGACAGGTGAGAAGGTAATTCAGCCTCGATTA came in with a PBM binding z-score of 0.24.
On the same count and under the same terms, as for CGTCCAAGGTCAGCAGGTCAGTGTAAGCGACGTG, the figure is 4.93.
With GCAGACAGGTGAAACGAAGGTAACTCAGGGTGGC, the PBM binding z-score amounted to 0.938.
GCGATTGGGGCATCAGCAGGTTACCATAACTTAA displayed a PBM binding z-score of 0.323.
Consider CCTTACGGGTCACTCCGGGTTATAGCATCGGAGT, for which the PBM binding z-score was determined as 4.73.
With CCTAGCAGGCCTATCTGGGTCACTCAAGGCTTGA, the PBM binding z-score was 0.644.
The sequence ACTCGGAGCACAAAGGTCAGAGCTACGCCAGTGA registered a PBM binding z-score of 4.98.
In turn, AGAGTGAGGTTAAGATCAGGGAAACAGAATACAT gave a PBM binding z-score of 2.52.
CAAACTAGGTCGCGAAAGGTCAAAGTCGAATGAC showed a PBM binding z-score of 7.33.
The same measure, in the same setting: as for CAAACTAGGTCTAAGGTCAAAGTCGAGCCAACCA, the figure is 5.24; as for GATACAGGGTCAAGGCCAGAGTTCGCGTATTGAT, 6.18; as for CCTACTAGGCCACGAAAGGTCATTGATTCAGTGA, 5.5.
The sequence AGAATGAGGTTAAGATCAGGGACACAGAATACAT showed a PBM binding z-score of 2.48.
As for TCTTGTAGATCTAGCAGGTTAAGAAAGCCTGAGT, the PBM binding z-score worked out at 0.231.
On the same count and under the same terms, to CCGAGTAGGTTATAGGGCATTCAGGCAACGGTGA belongs 1.19; to TAGCCTAGGTCTTTCAGGGGCCAGTATAGAAAGC, -0.286; to CCTGGTAGGTCAATGGTCAGCTAAAGCAGCTCGC, 2.66.
The same measure, in the same setting: as for CCTACTGTGCCAAGGTCATTGATCAGTCAAAGCA, the figure is 3.4; as for TCTCGTTGGTCAAAGGTCACACACTCGAAATGCG, 8.17.
TAGCCTAGGTCATTGGGCCACTATAGTACGCATC: the PBM binding z-score amounted to 2.97.
The sequence TAGCCTAGGTCATTCAGTGGCCAGTATAGAAAGC returned a PBM binding z-score of 2.63.
Take TGAATGAGGTTATAAGATGAGGGAACGTTGCAAA: the PBM binding z-score was 1.76.
CAAACTAGGCCAAAGGTCAAAGTCGAGCCAACCA yielded a PBM binding z-score of 7.49.
With GCAGGCAGGTGAAACGCAGGTAACTCAGGGTGGC, the PBM binding z-score amounted to 0.329.
As for CTCGAAAGGTCGGTTGAGGTTAGTATACGGATAA, the PBM binding z-score amounted to 2.6.
For CCAACTAGGTCAAGGACAGTGAATCTCCGCACGC, the PBM binding z-score amounted to 2.41.
Take CCGACTGGGGCATAAAGGTTACCATACCATCCGG: the PBM binding z-score came out at 1.63.
As for ACTAGTTGGTCAGCTGAGGTCAGACACAATTCGG, the PBM binding z-score was 2.51.
On the same count and under the same terms, as for AGTCAAAGTTCATCTAGGTACCGTAAGATATGCT, the figure is 4.36.
CCGACAGGGGCAAAGGTTACCATACTCAGTACGA registered a PBM binding z-score of 5.03.
The sequence CCTATTGGGCCATTCAGAGGTCATTGATCATATG registered a PBM binding z-score of 3.41.
The same measure, in the same setting: to CCTATTAGTTGACCCTAAGGGCAACCGAAGCTCG belongs 5.73.
Sequence AGTCAAAGTTCCCTAGGTAACGTAAGATTCAGCT returned a PBM binding z-score of -0.00363.
Regarding TGTAGCAGGCCAGAGGGTCACTCAAGAGGTACGG, the PBM binding z-score worked out at 2.64.
Regarding TAGCCTTGGTCAGATCGGGCCAGTATACGCTATA, the PBM binding z-score is -0.507.
In turn, ATCCCTAGGTAAAGTTCAGTGAAAGATCGATAGA showed a PBM binding z-score of 1.16.

Source of the values: the supplement of paper PMC6555819.
